# Data published in PubChem BioAssay (EPA / NIEHS).
# Where “and” joins values, the source holds several entries; their conditions need not be identical. Equal entries are not always repeated. Records with an inconclusive call do not appear. Calls of active or inactive are those of the source. The calls were made as follows, unless noted: active = hit-call score of the fitted dose curve at least 0.9, where 1 is the maximum; inconclusive = response in the unintended direction; inactive = score below 0.9.
# Tests used:
# [1] = test system: DIO1 (gene 1733); assay: CCTE_GLTED_hDIO1: CCTE's human Deiodinase 1 (DIO1) Inhibition Assay, Great Lakes Toxicology and Ecology Division (GLTED) Lab (AID 2283987);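 also: isolated human DIO1 enzyme in a cell-free setup rather than cells; enzyme activity read as free iodide liberated from substrate via Sandell-Kolthoff colorimetry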
# In short: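 Inhibition of human deiodinase 1 is scored as reduced iodide liberation after a 3 h enzyme–chemical incubation, detected colorimetrically by the Sandell-Kolthoff reaction against DMSO controls.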
# [2] = biological target: Nucleoli Translocation, AR (gene 367) (UniProt P10275); assay: UPITT_HCI_U2OS_AR_TIF2_Nucleoli_Antagonist: University of Pittsburgh U2OS Androgen Receptor-Transcriptional Intermediary Factor 2 (AR-TIF2) Antagonism High Content Imaging Assay for Nucleoli Translocation (AID 2283997)
# Sequence of Nucleoli Translocation, AR (gene 367) (P10275 whole entry, looked up, the tested form may be a part): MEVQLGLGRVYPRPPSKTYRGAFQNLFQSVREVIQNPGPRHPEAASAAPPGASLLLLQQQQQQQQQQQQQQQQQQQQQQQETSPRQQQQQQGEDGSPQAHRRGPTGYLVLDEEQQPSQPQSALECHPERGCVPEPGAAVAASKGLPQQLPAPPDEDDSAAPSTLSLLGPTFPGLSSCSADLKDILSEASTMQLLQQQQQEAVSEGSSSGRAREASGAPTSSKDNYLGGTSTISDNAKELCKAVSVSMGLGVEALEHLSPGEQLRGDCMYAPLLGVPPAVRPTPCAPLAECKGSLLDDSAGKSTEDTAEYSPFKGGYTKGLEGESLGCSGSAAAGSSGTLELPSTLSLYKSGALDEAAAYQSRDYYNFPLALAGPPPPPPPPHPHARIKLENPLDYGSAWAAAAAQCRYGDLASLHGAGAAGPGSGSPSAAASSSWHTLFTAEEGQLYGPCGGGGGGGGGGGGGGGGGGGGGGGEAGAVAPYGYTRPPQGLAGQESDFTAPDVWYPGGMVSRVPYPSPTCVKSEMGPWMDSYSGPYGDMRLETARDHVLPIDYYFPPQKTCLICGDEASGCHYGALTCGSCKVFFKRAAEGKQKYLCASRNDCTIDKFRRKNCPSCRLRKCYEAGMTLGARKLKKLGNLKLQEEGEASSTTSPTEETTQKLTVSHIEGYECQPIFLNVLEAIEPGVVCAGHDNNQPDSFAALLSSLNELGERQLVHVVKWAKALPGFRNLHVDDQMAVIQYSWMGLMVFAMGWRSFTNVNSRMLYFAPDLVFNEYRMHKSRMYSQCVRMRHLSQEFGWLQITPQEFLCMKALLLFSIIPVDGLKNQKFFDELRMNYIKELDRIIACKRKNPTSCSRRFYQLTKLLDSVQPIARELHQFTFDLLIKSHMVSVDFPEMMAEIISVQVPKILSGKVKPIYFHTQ
# In short: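 Antagonism is read as loss of nucleolar AR-RFP signal relative to DHT, imaged in U2OS cells also carrying GFP-TIF2. Compounds screened at 20 uM final, 0.2% DMSO; primary actives retested in triplicate.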
# [3] = biological target: Nucleoli Translocation, AR (gene 367) (UniProt P10275); assay: UPITT_HCI_U2OS_AR_TIF2_Nucleoli_Agonist: University of Pittsburgh U2OS Androgen Receptor-Transcriptional Intermediary Factor 2 (AR-TIF2) Agonism High Content Imaging Assay for Nucleoli Translocation (AID 2283998)
# Source text: UPITT_AR_TIF2_PPIB is a cell-based, high-content imaging assay that uses U2OS, a human osteosarcoma cell line, expressing a human androgen receptor fused to red fluorescent protein and the coactivator TIF2 fused to green fluorescent protein. UPITT_HCI_U2OS_AR_TIF2_Nucleoli_Agonist is one of four assay components measured from the UPITT_AR_TIF2_PPIB assay. It is designed to make measurements of red fluorescence localized in the nucleolar region of the cell nucleus as detected with high-content fluorescent imaging.Data from the assay component UPITT_HCI_U2OS_AR_TIF2_Nucleoli_Agonist was analyzed into 1 assay endpoint. This assay endpoint, UPITT_HCI_U2OS_AR_TIF2_Nucleoli_Agonist, was analyzed in the positive analysis fitting direction relative to DMSO as the baseline of activity. Using a type of binding reporter, measures of receptor for gain-of-signal activity can be used to understand the binding at the pathway-level as it relates to the gene AR.
# Daughter plates containing 2 uL of 10 mM compounds in DMSO were prepared and replicated from the 384-well Library of Pharmacologically Active Compounds (LOPAC) master plates using the Bravo outfitted with a 384-well transfer head. Aluminum adhesive plate seals were applied with an Abgene Seal-IT 100 (Rochester, NY) plate sealer, and the plates were stored at -20 C in a Matrical MatriMinistore (Spokane, WA) automated compound storage and retrieval system. For screening, LOPAC daughter plates were withdrawn from -20C storage, thawed to ambient temperature, centrifuged 1-2 min at 50 g, and the plate seals were removed before the transfer of 98 uL of serum-free tissue culture medium (SFM) into wells using the BioTek Microflo liquid handler (BioTek, Winooski, VT) to generate a 200 uM intermediate stock concentration of library compounds (2.0% DMSO). The diluted compounds were mixed by repeated aspiration and dispensation using a 384-well P30 dispensing head on the Evolution P3 (EP3) liquid handling platform (PerkinElmer, Waltham, MA) and then 5 uL of diluted compounds was transferred to the wells of assay plates. In the LOPAC screen, compounds were individually tested at a final concentration of 20 uM (0.2% DMSO). After the diluted compounds had been transferred from the daughter plates to the primary HCS assay plates, aluminum adhesive plate seals were applied and the diluted daughter plates were stored frozen at -20C. To confirm active compounds identified in the primary screen, we withdrew the LOPAC daughter plates containing the 200 uM intermediate concentration of library compounds (2.0% DMSO) from -20C storage, thawed them to ambient temperature, centrifuged them for 1-2 min at 50 g, and removed the plate seals. A work list was generated to direct the Multiprobe Janus liquid handling platform (PerkinElmer) to cherry pick 75 uL from the wells of the diluted daughter plates that were flagged active in the primary screen and to reformat these into a 384-well plate hit confirmation daughter plate. Five microliters of primary HCS active compounds was then transferred into triplicate wells of assay plates using a 384-well P30 dispensing head on the Evolution P3 (EP3) liquid handling platform (PerkinElmer). […] Daughter plates containing 2 uL of the serially diluted compounds in DMSO were prepared and replicated from the 384-well serial dilution master plates using the Bravo outfitted with a 384-well transfer head. Aluminum adhesive plate seals were applied and plates were stored at -20C. For testing in the bioassays, daughter plates were withdrawn from -20C storage, thawed to ambient temperature, centrifuged for 1-2 min at 50 g, and the plate seals were removed before the transfer of 38 uL of SFM into wells using the BioTek Microflo liquid handler (BioTek) to generate an intermediate stock concentration of library compounds ranging from 1.95 to 500 uM (5.0% DMSO). […]
# [4] = CCTE_Harrill_HTTr_Viability_PRF_DMEM_24hr: (Pilot) CCTE's 24-hour Cell Viability Assessment for the High-Throughput Transcriptomics (HTTr) Platform, in MCF-7 cells cultured in phenol red-free DMEM + 10% charcoal-stripped fetal bovine serum, Harrill Lab (AID 2283980; active = hit-call score of the fitted dose curve at least 0.9, where 1 is the maximum; inactive = score below 0.9)
# In short: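 Propidium iodide exclusion imaged at 24 h after dosing scores viability; cells were MCF-7 grown in phenol red-free DMEM plus 10% charcoal-stripped serum, tested in eight concentrations, fitted in both directions against DMSO.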
# [5] = CCTE_Harrill_HTTr_Apoptosis_DMEM_6hr: (Pilot) CCTE's 6-hour Apoptosis Assessment for the High-Throughput Transcriptomics (HTTr) Platform, in MCF-7 cells cultured in DMEM + 10% fetal bovine serum, Harrill Lab (AID 2283981; active = hit-call score of the fitted dose curve at least 0.9, where 1 is the maximum; inactive = score below 0.9)
# In short: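 MCF-7 cells grown in DMEM + 10% FBS were exposed for 6 hours to an eight-point dilution series. CellEvent Caspase 3/7 Green signal was imaged; activity fitted bidirectionally against DMSO.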
# [6] = CCTE_Harrill_HTTr_Apoptosis_DMEM_12hr: (Pilot) CCTE's 12-hour Apoptosis Assessment for the High-Throughput Transcriptomics (HTTr) Platform, in MCF-7 cells cultured in DMEM + 10% fetal bovine serum, Harrill Lab (AID 2283982; active = hit-call score of the fitted dose curve at least 0.9, where 1 is the maximum; inactive = score below 0.9)
# In short: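 Caspase-3/7 activity was measured by high-content imaging (CellEvent Caspase 3/7 Green) after a 12-hour exposure of MCF-7 cells grown in DMEM with 10% FBS. Eight-point concentration series, fitted bidirectionally against vehicle.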
# [7] = CCTE_Harrill_HTTr_Apoptosis_DMEM_24hr: (Pilot) CCTE's 24-hour Apoptosis Assessment for the High-Throughput Transcriptomics (HTTr) Platform, in MCF-7 cells cultured in DMEM + 10% fetal bovine serum, Harrill Lab (AID 2283983; active = hit-call score of the fitted dose curve at least 0.9, where 1 is the maximum; inactive = score below 0.9)
# Source text: This is a cell-based assay that evaluates apoptosis using high content imaging to evaluate activation of caspase-3/7 using the CellEvent Caspase 3/7 Green detection reagent in 384-well format.One of seven assay components measured from the CCTE_Harrill_HTTr_Apoptosis assay. This was part of a pilot experiment. This is a cell-based assay that evaluates apoptosis in MCF-7 cells cultured in DMEM + 10% fetal bovine serum. High content imaging is used to evaluate activation of caspase-3/7 using the CellEvent Caspase 3/7 Green detection reagent. Measurements are taken at 24 hours after chemical dosing in 384-well format.The assay component endpoint CCTE_Harrill_HTTr_Apoptosis_DMEM_24hr was analyzed with bidirectional fitting relation to DMSO as the negative control and baseline of activity. Using a type of viability reporter, gain-of-signal activity can be used to evaluate activation of caspase-3/7 using the CellEvent Caspase 3/7 Green detection reagent to understand changes in apoptosis. To generalize the intended target to other relatable targets, this assay endpoint is annotated to cell cycle, where the subfamily is apoptosis.
# Chemicals were tested in MCF7 cells in an eight point dilution series with a twenty-four hour exposure duration.
# [8] = CCTE_Harrill_HTTr_Apoptosis_PRF_DMEM_6hr: (Pilot) CCTE's 6-hour Apoptosis Assessment for the High-Throughput Transcriptomics (HTTr) Platform, in MCF-7 cells cultured phenol red-free DMEM + 10% charcoal-stripped fetal bovine serum, Harrill Lab (AID 2283984; active = hit-call score of the fitted dose curve at least 0.9, where 1 is the maximum; inactive = score below 0.9)
# Source text: (§1) This is a cell-based assay that evaluates apoptosis using high content imaging to evaluate activation of caspase-3/7 using the CellEvent Caspase 3/7 Green detection reagent in 384-well format.One of seven assay components measured from the CCTE_Harrill_HTTr_Apoptosis assay. This was part of a pilot experiment. This is a cell-based assay that evaluates apoptosis in MCF-7 cells cultured in phenol red-free DMEM + 10% charcoal-stripped fetal bovine serum. High content imaging is used to evaluate activation of caspase-3/7 using the CellEvent Caspase 3/7 Green detection reagent. Measurements are taken at 6 hours after chemical dosing in 384-well format.The assay component endpoint CCTE_Harrill_HTTr_Apoptosis_PRF_DMEM_6hr was analyzed with bidirectional fitting relation to DMSO as the negative control and baseline of activity. Using a type of viability reporter, gain-of-signal activity can be used to evaluate activation of caspase-3/7 using the CellEvent Caspase 3/7 Green detection reagent to understand changes in apoptosis. To generalize the intended target to other relatable targets, this assay endpoint is annotated to cell cycle, where the subfamily is apoptosis.
# Chemicals were tested in MCF7 cells in an eight point dilution series with a six hour exposure duration.
# [9] = CCTE_Harrill_HTTr_Apoptosis_PRF_DMEM_12hr: (Pilot) CCTE's 12-hour Apoptosis Assessment for the High-Throughput Transcriptomics (HTTr) Platform, in MCF-7 cells cultured in phenol red-free DMEM + 10% charcoal-stripped fetal bovine serum, Harrill Lab (AID 2283985; active = hit-call score of the fitted dose curve at least 0.9, where 1 is the maximum; inactive = score below 0.9)
# Source text: as §1, with “12” for “6”, “CCTE_Harrill_HTTr_Apoptosis_PRF_DMEM_12hr” for “CCTE_Harrill_HTTr_Apoptosis_PRF_DMEM_6hr”
# Chemicals were tested in MCF7 cells in an eight point dilution series with a twelve hour exposure duration.
# [10] = CCTE_Harrill_HTTr_Apoptosis_PRF_DMEM_24hr: (Pilot) CCTE's 24-hour Apoptosis Assessment for the High-Throughput Transcriptomics (HTTr) Platform, in MCF-7 cells cultured in phenol red-free DMEM + 10% charcoal-stripped fetal bovine serum, Harrill Lab (AID 2283986; active = hit-call score of the fitted dose curve at least 0.9, where 1 is the maximum; inactive = score below 0.9)
# In short: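 Eight concentrations tested for 24 h on MCF-7 grown in charcoal-stripped serum, phenol red-free DMEM. High content imaging of CellEvent Caspase 3/7 Green signal gives apoptosis read-out, fitted both ways relative to DMSO.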
structure (smiles),measurement,setting,value
Oc1cc(Cl)ccc1Oc1ccc(Cl)cc1Cl,AC50,[1],60.4 µM (active) [middle of 5 runs]
O=[N+]([O-])c1c(Cl)c(Cl)c(Cl)c(Cl)c1Cl,AC50,[2],20.6 µM (active)
same,outcome,[3],inactive
O=[N+]([O-])/N=C1\NCCN1Cc1ccc(Cl)nc1,outcome,[2],inactive
same,outcome,[3],inactive
CCC(C)(C)C(=O)OC1=C(c2ccc(Cl)cc2Cl)C(=O)OC12CCCCC2,AC50,[2],50 µM (active)
same,outcome,[3],inactive
C#CCN1C(=O)COc2cc(F)c(N3C(=O)C4=C(CCCC4)C3=O)cc21,outcome,[2],inactive
same,outcome,[3],inactive
C[C@H]1[C@H](c2ccc(Cl)cc2)SC(=O)N1C(=O)NC1CCCCC1,AC50,[2],27.4 µM (active)
same,outcome,[3],inactive
Oc1ccc(Cl)cc1Cc1ccccc1,AC50,[2],19.1 µM (active)
same,AC50,[3],13 µM (active)
COP(=S)(OC)Oc1ccc(SC)c(C)c1,AC50,[1],10.7 µM (active)
CCC(C)(NC(=O)c1cc(Cl)c(C)c(Cl)c1)C(=O)CCl (stereo not given),AC50,[1],16.1 µM (active)
O=S1OCC2C(CO1)C1(Cl)C(Cl)=C(Cl)C2(Cl)C1(Cl)Cl (stereo not given),AC50,[2],30.6 µM (active)
same,outcome,[3],inactive
O=S(=O)(O)C(F)(F)C(F)(F)C(F)(F)C(F)(F)C(F)(F)C(F)(F)C(F)(F)C(F)(F)F,outcome,[4],inactive
same,outcome,[5],inactive
same,outcome,[6],inactive
same,outcome,[7],inactive
same,outcome,[8],inactive
same,outcome,[9],inactive
same,outcome,[10],inactive
same,AC50,[1],173 µM (active) and 159 µM (active) and 170 µM (active)
O=C(O)CCCOc1ccc(Cl)cc1Cl,outcome,[2],inactive
same,outcome,[3],inactive
Cc1[nH]c(=O)n(C(C)(C)C)c(=O)c1Cl,outcome,[2],inactive
same,outcome,[3],inactive
CCOC1Oc2ccc(OS(C)(=O)=O)cc2C1(C)C (stereo not given),outcome,[2],inactive
